Assay results reported in the supplement of paper PMC10338343.
± gives the standard deviation.

What follows are sequences tested on EfPiwi piRISC loaded with L1MC piRNA (26 nt) (assay: pre-steady-state target cleavage rate (min^-1); auxiliary factor: 500 nM Ephydatia muelleri Gtsf1; guide: L1MC piRNA 5'p-UAACUAAAUACUAUGCAAGCUGUAGG; MIWI and MILI are mouse PIWI proteins and EfPiwi is from a freshwater sponge; tags in brackets are library labels; higher = faster piRNA-guided slicing of the target).
Method in brief: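 Active affinity-purified piRISC (1 nM) loaded with one synthetic guide was mixed with a transcribed, DNA-blocked target RNA library (0.1 nM), with or without 500 nM GTSF1 partner protein, in HEPES–potassium acetate buffer at 33 °C for 0–8 or 0–960 min. Uncleaved targets were sequenced, normalised to depth and to weakly complementary targets, and pooled across three trials, with k3 capped at 0.0001 min^-1. The pre-steady-state cleavage rate was determined with a burst-and-steady-state fit.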

| Sequence | pre-steady-state target cleavage rate |
| --- | --- |
| UCCUCCAACAGCUUGCAUAGUAUUUAGUAA | 0.00668 ± 0.0028 |
| UCCUGGUACAGCUUGCAAUAGUAUUUAGUUA | 0.00587 ± 0.0028 |
| UCCUGCUACAGCUUGCAUAGUAUUUCAGUUA | 0.00522 ± 0.0019 |
| UCCUGGUACAGCUUGCAUAGUAUUAUAGUUA | 0.00555 ± 0.0023 |
| UCCUGGUACACCUUGCAUAGUAUUUAGUUA | 0.00345 ± 0.0027 |
| UCCUGGAUCAGCUUGCAUAGUAUUUUGUUA | 0.0125 ± 0.0042 |
| UCCUGGUACAGCUUGCCAUAGUAUUUAGUUA | 0.0045 ± 0.0021 |
| UCCUGGAACAGCUUACAUAGUAUUUAGUUA | 0.0502 ± 0.012 |
| UCCUGGAAGAGCUUGCAUAGUAUUUAGUAA | 0.00426 ± 0.0021 |
| UCCUGGAACAGCAUGCAAAGUAUUUAGUUA | 0.0163 ± 0.0061 |
| UCCUGCUACAGCUUGCAUUGUAUUUAGUUA | 0.00662 ± 0.0024 |
| UCCUGGAUCAGCUUGCAUAGUAUUUACAAA | 0.00404 ± 0.002 |
| UCCUGGAACAGCUUGCCUAGUAUUUAGUUA | 0.0399 ± 0.013 |
| UCCUGGAUGUGCCUUGCAUAGUAUUUAGUUA | 0.0886 ± 0.031 |
| UCCUGCUACAGCAAGCAUAGUAUUUAGUUA | 0.0176 ± 0.0059 |
| UCCUCCUACAGCUUCCUUAGUAUUUAGUUA | 0.00472 ± 0.0022 |
| UCCUGGAUCACCUUGCAAAGUAUUUAGUUA | 0.00506 ± 0.0019 |
| UCCUGGUACAGCUUGCAUAGUAUUUAGAUA | 0.00705 ± 0.0034 |
| UCCUGCUACAGCUUGCAGAGUAUUUAGUUA | 0.006 ± 0.0022 |
| UCCUGGAUGUCCUUAGCAUAGUAUUUAGUUA | 0.00479 ± 0.003 |
| UCCUGCUACCGCUUGCAUAGUAUUUAGUUA | 0.0156 ± 0.005 |
| UCCUGGAUGUGCCUGCAUAGUAUUUAGUUA | 0.00933 ± 0.0036 |
| UCCUGGCACAGCUUGCAUAGUAUUUAGUUA | 0.0252 ± 0.0092 |
| UCCUGGAUCAGCUUGCUUACUAUUUAGUUA | 0.0032 ± 0.0024 |
